The values that follow come from ChEMBL document CHEMBL4513216, “Probing the Open Global Health Chemical Diversity Library for Multistage-Active Starting Points for Next-Generation Antimalarials” (ACS Infect Dis, 2020).

In all, about 69,000 compounds went through this assay and about 8,600 (12%) showed an effect of 50% or more. Shown is part of a subset that was picked to be rich in strong results.

This assay concerns Plasmodium berghei. The experiment in a line: Screen against P. berghei liver stage (PbLuc), transformed with Luciferase, at 10uM. The class given is functional, HepG2. The note with it: tested at 10 uM.
Turning to `Cc1cnn(CCNc2cnc3ccccc3n2)c1`, the INHIBITION is reported as -68.3%.

As to `CC(C)c1nc(CNC(=O)c2ccc(C(C)N3CCCCC3)o2)cs1` (stereo unspecified), the INHIBITION is listed as 42.2%.

As to `CC(C)COc1cncc(NCc2nnc3ccccn23)n1`, the INHIBITION was determined as 64.3%.

In the case of `Cc1nccn1CCCn1cncc1-c1ccc2c(c1)CCCN2C`, the INHIBITION was 41.5%.

As for `CCS(=O)(=O)N1CCC2(CCN(CC(=O)N(C)C)C2=O)CC1`, the INHIBITION is listed as 37.1%.

Take `CC(C)CC(NC(=O)OC(C)(C)C)C(N)=O` (stereo unspecified): the INHIBITION is 13.9%.

`O=C(O)c1ccn(-c2cccc(NC(=O)c3ccccc3Cl)c2)n1`: the INHIBITION came out at 52.6%.

On to `Cc1oncc1C(=O)N[C@@H]1CN(Cc2ccco2)C[C@@H]2CCCO[C@@H]21`, for which the INHIBITION was found to be 0.453%.

`CN(c1ccc(CNc2ccc(Cl)cn2)cc1)S(C)(=O)=O`: the INHIBITION amounted to -95.7%.

As for `CCOCc1ccccc1NC(=O)NCC(c1cnn(C)c1)N(C)C` (stereo unspecified), the INHIBITION is reported as 2.91%.

As to `Cn1ccnc1SCC(=O)NCc1ccc2c(c1)CCC(=O)N2`, the INHIBITION turned out to be 34.2%.

In the case of `CC(C)n1cnnc1CN(C)C(=O)C1CCCN(CC(N)=O)C1` (stereo unspecified), the INHIBITION came out at 4.25%.

As to `O=C(NC1CC1)c1nc(COc2ccc3c(c2)OCO3)no1`, the INHIBITION is reported as 35.1%.

With `CCOc1cccc(C(=O)Nc2ccn(CC)n2)c1`, the INHIBITION is -35.4%.

`Cc1cc(C(=O)NS(C)(=O)=O)ccc1I`: the INHIBITION is listed as 52%.

With `O=C(Cn1cc(-n2cccc2)cn1)NCC1CCC1`, the INHIBITION worked out at 55.6%.

As to `Cc1cccnc1C(=O)N1CCC(Cc2cnc3[nH]ccc3c2)CC1`, the INHIBITION came out at 44.8%.

Consider `Cc1nc(NC(=O)c2ccc(-n3ncc(C#N)c3N)cc2)sc1C`, for which the INHIBITION turned out to be 50.3%.

Consider `CC(C)CC(=O)N1C[C@@H]2CCN(c3cnccn3)C[C@@H]2C1`, for which the INHIBITION was found to be 3.81%.

As to `Cn1cc(S(=O)(=O)Nc2c(F)cccc2N2CCCC2)cn1`, the INHIBITION is reported as -11.9%.

As to `CCc1ccc(NC(=O)N2C[C@@H]3C[C@H](C(=O)NC)[C@H](C2)O3)cc1`, the INHIBITION was 15%.

Consider `CCOCc1cnc2n1CCN(C(=O)c1ccoc1C)C2C` (stereo unspecified), for which the INHIBITION is 48.4%.

As for `COc1ccc(CNCC2CCN(c3ccccc3OC)C2)cc1O` (stereo unspecified), the INHIBITION was -29.1%.

Regarding `O=C1CC2(CCN(C(=O)C3CCCCC3)C2)Nc2ccccc2N1` (stereo unspecified), the INHIBITION is 28.4%.

Consider `O=C(NCc1cccnc1)N1CCc2ncnc(C3CC3)c2CC1`, for which the INHIBITION is given as -14.3%.

With `Cn1cnc2c1CCN(CCCOc1ccc(S(C)(=O)=O)cc1)C2`, the INHIBITION is on record as 49%.

As for `Cc1cccnc1CC(C)Nc1nc(N)nc2c1CCNC2` (stereo unspecified), the INHIBITION was 65.7%.

Consider `CCN(Cc1cccc(-c2ccncc2)c1)S(N)(=O)=O`, for which the INHIBITION stood at 11.7%.

For the molecule `O=C1N(CC2CCCC2)CCC12CCN(c1ncc(F)cn1)CC2`, the INHIBITION was determined as 8.74%.

Turning to `COc1c(Cl)cc(Cl)cc1CN1CCC(C(N)=O)C1` (stereo unspecified), the INHIBITION was -11.3%.

As for `COCCOCC(=O)Nc1cc(C)ccc1F`, the INHIBITION is listed as -18.9%.

For the molecule `CCN1CCC12CCN(C(=O)c1ccsc1)C2` (stereo unspecified), the INHIBITION was -30%.

With `COCc1c(Cl)cccc1NC(=O)CNC(=O)C(C)(C)C`, the INHIBITION is -17.8%.

As to `COc1ccc([C@@H](C)n2ccnc2-c2cc3n(n2)CCCNC3)cc1`, the INHIBITION amounted to 15%.

As for `O=C(c1ccco1)N(CC(F)(F)F)C1CCCOC1` (stereo unspecified), the INHIBITION is reported as 9.16%.

As for `c1c[nH]c2nc(C3CCNC3)nc-2c1` (stereo unspecified), the INHIBITION is recorded as 19.3%.

Regarding `CCn1cc(S(=O)(=O)N(CCc2ccccc2)Cc2ccn(C)n2)cn1`, the INHIBITION is on record as 21.425%.

For `CN(Cc1cccnc1)C1CC2(CCN(c3ccccn3)CC2)C1`, the INHIBITION was 47.8%.

As for `COC1CCN(C(=O)NCC(N)=O)CC(=O)N(C)c2ccccc21` (stereo unspecified), the INHIBITION stood at 16.2%.

For `CCn1cc(CN2CCCN(C(=O)c3ccoc3)CC2)cn1`, the INHIBITION is given as 41.2%.

Consider `CC(Cn1cccn1)NC(=O)N(C)Cc1ccsc1` (stereo unspecified), for which the INHIBITION was -1.04%.

On to `CC(=O)N(Cc1noc(C)n1)C1CCN(Cc2cc(C)on2)C1` (stereo unspecified), for which the INHIBITION is recorded as -6.62%.

For `Cc1csc(CN2C[C@@H]3COC[C@]3(COCC(=O)N(C)C)C2)n1`, the INHIBITION stood at -2.35%.

`c1ccc(-c2cc(CNCCCN3CCCCC3)c3nnnn3c2)cc1`: the INHIBITION worked out at -38.2%.

`COc1cc(Cl)cc(CN2CCCC(N3CCCC3)C2)c1OC` (stereo unspecified): the INHIBITION was 77.6%.

Turning to `CC(C)c1nccn1Cc1cc(C(=O)NCC(C)n2ccnc2)n[nH]1` (stereo unspecified), the INHIBITION is reported as 26%.

As to `CN(C)Cc1cn2c(n1)CN(C1CCOC1)CC2` (stereo unspecified), the INHIBITION came out at -4.32%.

Turning to `Cc1nc(N2CCCOC(Cn3cccn3)C2)c2sccc2n1` (stereo unspecified), the INHIBITION is 65.7%.

As for `Cc1nnsc1CNC(=O)CSCc1ccccc1Cl`, the INHIBITION is 10.8%.

For the molecule `Cc1ccc2c(c1)CCC21CCN(C(=O)CN(C)C)CC1`, the INHIBITION was 38.5%.

As for `Cn1ccnc1CN1CCN(CC2CC2)[C@@H]2CS(=O)(=O)C[C@@H]21`, the INHIBITION is on record as 56.7%.

Regarding `O=C(CCc1cn[nH]c1)N1C[C@@H](CN2CCCCCC2)[C@@H](CO)C1`, the INHIBITION amounted to 36.6%.

On to `O=c1cc(Cn2ccnc2)nc2n1CCCN(Cc1ccc(F)cc1)C2`, for which the INHIBITION stood at -3.52%.

For the molecule `Cc1cc(C)cc(NC(=O)N(CCC#N)CCCN(C)C)c1`, the INHIBITION worked out at 52.6%.

In the case of `CCCc1ccc2oc(C(=O)N3CCN(CCC(N)=O)CC3)c(C)c2c1`, the INHIBITION came out at 18.5%.

In the case of `Cc1nn(C)c(C)c1CN(C)C1CCN(c2ncnc3[nH]cnc23)CC1`, the INHIBITION is 48.9%.

For `Cc1nc(C#N)c(N2CCC(c3nc(-c4ccc(F)cc4)no3)CC2)o1`, the INHIBITION turned out to be 34%.

As to `COc1cccnc1NC(=O)c1ccc(COCC(F)(F)F)cc1`, the INHIBITION was 62.4%.

`O=C1CC(c2cccnc2)c2c(c(C(=O)O)cn2-c2cccc(F)c2)N1` (stereo unspecified): the INHIBITION worked out at -18.3%.

Consider `CN(C)S(=O)(=O)c1ccc(-c2nc(C#N)c(NC3CCCCC3)o2)o1`, for which the INHIBITION is listed as 19.8%.

With `Cc1ccc(CN2CCc3ncnc(-c4cccnc4)c3CC2)o1`, the INHIBITION worked out at 13.7%.

Consider `Cc1nnsc1C(=O)NCc1cccnc1N1CCc2ccccc2C1`, for which the INHIBITION is recorded as 5.8%.

In the case of `O=C(C[C@@H]1COC[C@H]2CN(CC3CC3)C[C@@H]12)N1CCCCO1`, the INHIBITION amounted to 16.9%.

On to `c1cncc(-c2noc(CNc3ncnc4c3CCNCC4)n2)c1`, for which the INHIBITION was determined as 8.74%.

Take `CC(C)(C)c1ccc(C(=O)NCCCNC(=O)c2cnccn2)cc1`: the INHIBITION is -23.45%.

As to `CC1CCCN(CCNC(=O)c2ccn(-c3cccc(F)c3)n2)C1` (stereo unspecified), the INHIBITION stood at 51.1%.

As to `Cc1cc2n(n1)[C@@H](C(F)(F)F)C[C@@H](C1CCN(C(=O)C3CC3)CC1)N2`, the INHIBITION is -4.51%.

Turning to `CS(=O)(=O)C1(C(=O)NC2CCc3nccn3C2)CCCC1` (stereo unspecified), the INHIBITION is 74.8%.

Consider `O=S(=O)(c1ccc(F)cc1)n1cc(Cl)cn1`, for which the INHIBITION is on record as 51%.

Consider `Cc1cc(C)n(CCN2CCC(N(C)Cc3noc(C4CC4)n3)C2)n1` (stereo unspecified), for which the INHIBITION came out at 68.5%.

Turning to `CC[C@@H]1N(Cc2ccoc2)CCC[C@]12CCC(=O)N2CCOC`, the INHIBITION came out at -11.2%.

For the molecule `CCN(CC)CCNc1c(-c2ccccc2)c(=O)c1=O`, the INHIBITION was 4.07%.

Take `CCCn1[nH]c(CNc2ccccc2)nc1=O`: the INHIBITION amounted to 32.5%.

On to `O=C(N1CCCC1)N1CCC2(CCCN(CCOc3ccccc3)C2)C1` (stereo unspecified), for which the INHIBITION came out at 69.9%.

Take `COc1ccc(OC2CCN(C(=O)CCc3n[nH]c(C)n3)CC2)cc1`: the INHIBITION is reported as -4.23%.

As for `O=C(NCCc1cccc(Cl)c1)C1CCOCC1`, the INHIBITION is recorded as 27.7%.
